High-throughput results: PubChem, National Center for Advancing Translational Sciences (NCATS)
The list is not random: actives were taken first. Their share in the collection is about 2.6%.
AmpC inh det = blocks E. coli AmpC beta-lactamase in presence of detergent; P00811; purified AmpC, nitrocefin hydrolysis with detergent; Potency, µM (top dose mostly 28.7 µM); actives 0.09% (n = 71,000); active = well fitted curve in the direction sought with a large enough effect; inconclusive = small, poorly fitted or top-dose-only effect
Target sequence (P00811 whole entry, looked up): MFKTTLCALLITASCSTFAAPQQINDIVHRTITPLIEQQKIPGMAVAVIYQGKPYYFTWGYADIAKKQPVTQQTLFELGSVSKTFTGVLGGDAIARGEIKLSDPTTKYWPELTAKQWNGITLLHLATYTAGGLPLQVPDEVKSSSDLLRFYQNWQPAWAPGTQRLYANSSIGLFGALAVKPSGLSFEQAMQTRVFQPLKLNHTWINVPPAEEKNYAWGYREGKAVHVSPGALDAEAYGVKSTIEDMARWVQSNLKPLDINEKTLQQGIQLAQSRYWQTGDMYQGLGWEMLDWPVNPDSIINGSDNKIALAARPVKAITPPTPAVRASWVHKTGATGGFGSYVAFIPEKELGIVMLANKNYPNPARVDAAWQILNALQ
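E. coli AmpC (5.3 nM) in 20 mM phosphate pH 7.0 with 0.01% Triton X-100, preincubated 15 min RT with compound; nitrocefin (2 uL of 800 uM stock) hydrolysis followed by 480 nm absorbance every 20 s over 4 min.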
Prx2 Sm inh = inhibitors of Schistosoma mansoni peroxiredoxin 2; actives 0.07% (n = 65,000); Potency, µM; S. mansoni Prx2 activity coupled to TGR/GSH (TGR is thioredoxin glutathione reductase), NADPH fluorescence loss, qHTS; AID 448
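Prx2 activity was followed as the loss of NADPH fluorescence (ex 365/em 450 nm), read every 30 sec for 8 min after H2O2 start. The enzyme mix (50 nM Prx2, 25 nM TGR, GSH, NADPH; pH 7.4 phosphate buffer) was incubated with compound for 15 min at room temperature first.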
Anthrax LT inh = anthrax lethal toxin internalization inhibition. Cells, anthrax lethal toxin internalization, FRET ratio (460/530). Potency, µM (doses to about 40 µM), most hits filed as inhibitors. actives 0.67% (n = 70,000). AID 912; also: nearly all actives have a fitted effect of over 50% in size
AmpC nodet inh = blocks E. coli AmpC beta-lactamase in absence of detergent; P00811; AmpC nitrocefin hydrolysis, absorbance 480 nm, no detergent; Potency, µM (highest dose often 28.7 µM); actives 1.8% (n = 71,000); AID 585
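AmpC in 20 mM phosphate buffer pH 7.0 was preincubated 15 min at room temperature with compounds. Nitrocefin (800 uM stock) was then added and hydrolysis followed at 480 nm every 20 s for 4 min.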
Numbers stand for hits; . = inactive; ? = inconclusive; / = no result given; [ ] = another dose, or the depositor's remark. Unless noted, calls follow the shape of the full dose curve.

SMILES | AmpC inh det | Prx2 Sm inh | Anthrax LT inh | AmpC nodet inh
CCOC(=O)N1CCC(NC(=O)c2cc3c(=O)n(C)c4ccccc4c3n2C)CC1 | . | . | ? | .
COc1ccccc1C(=O)n1nc(-c2cccnc2)nc1N | . | . | . | 3.98µM[single pt active]
Cc1cc(C(=O)OCC(=O)Nc2cc(C)on2)c2ccccc2n1 | . | . | . | .
N#CCCn1c(=O)c(-c2cccs2)nc2cnc(Oc3ccccc3)nc21 | . | . | ? | .
COCCNC(=O)c1cc2c(=O)n(C)c3ccccc3c2n1C | . | . | . | 4µM[single pt active]
O=C(Nc1nc(-c2ccc(S(=O)(=O)N3CCCCCC3)cc2)cs1)c1cccs1 | . | . | ? | 7.94µM
CN(C)c1ccc(N=NS(=O)(=O)O)cc1 | . | / | ? | .
Cc1n[nH]c(C)c1S(=O)(=O)N1CCCC(C(=O)NC2CCCc3ccccc32)C1 (stereo not given) | . | . | . | 4µM[single pt active]
O=C=Nc1ccc(Cl)c(Cl)c1 | . | / | 15.8µM | ?
O=C(c1ccco1)N1CCC2(CCCN(c3ccccc3)C2)CC1 | . | . | . | .
Cc1nc(N2CCOCC2)c2nc(-c3ccccc3)n(CCN3CCOCC3)c2n1 | . | / | . | .
O=C(NCCN1CCN(C(=O)NC2CCCCC2)CC1)NC1CCCCC1 | . | . | . | .
O=C(CSc1nnc2c(n1)[nH]c1ccc(F)cc12)OCc1ccccc1 | . | . | . | 10µM
Cc1cccc(N2CCN(C(=O)c3cc4c(=O)n(C)c5ccccc5c4n3C)CC2)c1C | . | . | . | 3.98µM[single pt active]
COc1ccc(-c2nc3cnc(Oc4ccccc4)nc3n(C3CC3)c2=O)cc1 | . | . | . | .
Cn1c(C(=O)N2CCCC2)cc2c(=O)n(C)c3ccccc3c21 | . | . | . | .
Clc1ccc(-c2noc(CN3CCCCC3)n2)cc1 | .[5.75 µM] | . | .[8 µM] | .[5.75 µM]
CC1CCC(NC(=O)C2(C)CCC(=O)N2Cc2cccnc2)CC1 (stereo not given) | . | . | . | 3.98µM[single pt active]
Cc1n[nH]c(C)c1S(=O)(=O)N1CCCC(C(=O)NCc2cccs2)C1 (stereo not given) | . | . | . | .
COc1ccccc1NC(=O)Cn1nnc(-c2ccccc2NC(=O)c2ccco2)n1 | . | . | . | .
O=C1C=C[C@@H](O)[C@H]2[C@@H]3C(=O)N(c4cccc(Oc5ccccc5)c4)C(=O)[C@@H]3CC[C@H]12 | / | / | .[8 µM] | /
COc1ccc(OC)c2c(=S)c3ccccc3[nH]c12 | . | . | ? | .
N#Cc1cccc(NC(=O)NCCc2c[nH]c3ccccc23)c1 | . | . | 13µM | 4µM[single pt active]
COc1cc2c(=O)n(Cc3ccco3)c(=O)n(CC(=O)c3cccc(Br)c3)c2cc1OC | ? | . | . | 6.3µM
Cn1c(C(=O)NC2CC2)cc2c(=O)n(C)c3ccccc3c21 | . | . | . | 4µM[single pt active]
SMILES | AmpC inh det | Prx2 Sm inh | Anthrax LT inh | AmpC nodet inh
O=C(Nc1cc[c]([Sb](=[O])([OH])[OH])cc1)c1ccccc1 | .[5.75 µM] | . | .[8 µM] | 3.16µM[single pt active]
Cc1ccc(-c2cc(C(=O)Nc3cc(C)on3)c3ccccc3n2)c(C)c1 | . | . | ? | 3.98µM[single pt active]
CC1CCN(C(=O)Cn2c(=O)oc3ccccc32)CC1 | . | . | . | .
CC1(C(=O)NC2CCCCC2)CCC(=O)N1Cc1cccnc1 (stereo not given) | . | . | . | 3.98µM[single pt active]
O=C(Nc1nc(-c2ccc(S(=O)(=O)N3CCCC3)cc2)cs1)c1cccs1 | . | . | . | .
CC(C)C[C@H]1C(=O)N2CCC[C@@H]2[C@]2(O)O[C@](NC(=O)[C@H]3C=C4c5cccc6[nH]cc(c56)C[C@H]4N(C)C3)(C(C)C)C(=O)N12 | . | . | ? | .
O=C(Nc1cc(Cl)ccc1Cl)c1noc2c1CCCC2 | . | . | . | 4µM[single pt active]
O=C(NCc1ccco1)C1CCN(c2ccc(N3CCOCC3)nn2)CC1 | . | . | . | 4µM[single pt active]
CC(Sc1nc(-c2ccccc2)cc(C(F)(F)F)n1)C(=O)N1CCCC1 (stereo not given) | . | . | . | 4µM[single pt active]
C=CC[C@@H]1C=C[C@H](ON=C(C)C)[C@H](CO)O1 | / | / | .[8 µM] | /
COc1ccc(NC(=O)Cn2nnc(-c3ccccc3NC(=O)c3ccco3)n2)cc1 | . | . | . | 13µM
CCN(CC)CCNC(=O)c1cc2c(=O)n(C)c3ccccc3c2n1C | . | . | ? | ?
COc1ccccc1NC(=O)Cn1nnc(-c2ccccc2NC(=O)c2cccs2)n1 | . | . | . | 7.9µM
O=C(c1ccco1)N1CCCC(c2nc(-c3ccc(S(=O)(=O)NCc4ccccc4)cc3)no2)C1 (stereo not given) | . | . | 12.6µM | .
CNc1sc(C(=O)c2cccs2)c(N)c1-c1nc2ccccc2s1 | . | . | ? | 13µM[single pt active]
Cc1ccc(Cl)cc1N1CCN(C(=O)c2cc3c(=O)n(C)c4ccccc4c3n2C)CC1 | . | . | . | 3.98µM[single pt active]
Cc1ccc(Cn2ccc(NC(=O)c3cc(-c4ccc(F)cc4)on3)n2)cc1 | . | . | . | 7.9µM
Cc1nc(N(C)C)c2sc(=S)n(C)c2n1 | . | . | . | 3.98µM[single pt active]
COc1ccc(CNc2oc(-c3ccccc3)nc2C#N)cc1 | . | . | . | 3.98µM[single pt active]
COc1cccc(-c2cc(C(=O)Nn3cnnc3)c3ccccc3n2)c1 | . | . | . | .
Cc1ccc(Nc2nc(N3CCOCC3)c3ccccc3n2)cc1 | . | . | . | .
COc1nc(Nc2ccc3c(c2)OCO3)nc(OC)n1 | . | . | . | 3.98µM[single pt active]
O=C(CN(C1CC1)S(=O)(=O)c1ccc(S(=O)(=O)NC2CCCCC2)cc1)Nc1ccccc1 | . | . | 10µM | .
O=C(Nc1nc(-c2cc(Cl)sc2Cl)cs1)c1cccs1 | . | . | ? | 0.316µM
NC(=O)CN1CCN(C(=O)NC2CCCCC2)CC1 | . | . | . | 3.16µM[single pt active]
SMILES | AmpC inh det | Prx2 Sm inh | Anthrax LT inh | AmpC nodet inh
CCCn1c(-c2ccc(F)cc2)nc2c(NC3CCN(Cc4ccccc4)CC3)nc(C)nc21 | . | / | ? | .
Cc1nccc2c1[nH]c1ccccc12 | . | . | ? | .
O=C1c2ccccc2C(O)N1c1cccnc1 (stereo not given) | . | . | . | 4µM[single pt active]
O=S(=O)(c1ccccc1)N1CCC2(CCCN(c3ccccc3)C2)CC1 | . | . | ? | .
Cc1noc(/C=C/N(C)C)c1S(=O)(=O)N1CCc2ccccc21 | . | . | ? | 4µM[single pt active]
CCN(CC)[C@@H](C)C(=O)N1c2ccccc2Sc2ccccc21 | . | . | ? | .
COC(=O)NC(/C=C/c1ccccc1)[C@]1(C(C)=O)CCCC1=O (stereo not given in full) | / | / | .[8 µM] | /
O=C(CSc1nnc(-c2ccccc2F)o1)OCc1ccccc1 | . | . | . | .
O=C(Nc1cccc(-c2nc3ccccc3[nH]2)c1)c1cccc(NC(=O)c2ccco2)c1 | . | / | 16µM | .
CN(C)c1oc(-c2ccccc2Cl)nc1S(=O)(=O)c1ccccc1 | . | . | . | 4µM[single pt active]
COc1ccc(CCNC(=O)CSc2ncnc3c2oc2ccccc23)cc1OC | . | . | . | .
CCCOCC(C)O (stereo not given) | . | / | . | .
O=C(Nc1ccc2oc(-c3ccccc3F)nc2c1)c1ccc2c(c1)OCCO2 | . | . | 10µM | .
CC1CCN(C(=O)CN2C(=O)C(=O)c3ccccc32)CC1 | . | . | . | 3.98µM[single pt active]
